This is an account of results in PubChem BioAssay (NCATS).

Inconclusive results are not listed. The source made the active and inactive calls. Unless noted, calls come from the whole dose curve; as a rule, active = well fitted curve in the direction sought with a large enough effect; inconclusive = small, poorly fitted or top-dose-only effect, or another doubt; inactive = no such curve, though single readings can be large; an effect the other way counts as inactive or inconclusive.

Experiment [1] has as its target Luciferin 4-monooxygenase (Photinus pyralis) (UniProt P08659). Briefly: Biochemical firefly luciferase enzyme assay for NPC (AID 624030).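 Note: purified P. pyralis luciferase at 10 nM with luciferin and ATP substrate; 0% = DMSO and -100% = full luciferase inhibition by PTC124 control; nearly all actives have a fitted effect of over 70% in size.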 In outline:
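Counter-screen for direct inhibition of the luciferase enzyme by approved-drug library compounds, run at 10 nM enzyme in 50 mM Tris acetate (final). Luminescence was read within 5 min of enzyme-buffer addition and normalized to PTC124 versus DMSO (0%).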

Experiment [2] in a line: S16 Schwann cell viability assay (CellTiter-Glo assay) (AID 624031).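 Note: native untransfected S16 rat Schwann cells; plate controls were DMSO-treated cells for no effect and cell-free wells for full effect; nearly all actives have a fitted effect of over 70% in size.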 An outline of the steps:
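Counter-screen for cytotoxicity: parental S16 rat Schwann cells lacking the PMP22 reporters, treated 24 h with compound, viability from cellular ATP by CellTiter-Glo luminescence, normalized to DMSO (0%) and no-cell wells.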
(In general: Cellular ATP, detected with luciferase, serves as a proxy for viable cell number.)

The nature of experiment [3]: S16 Schwann cell PMP22 intronic element firefly luciferase assay (AID 624032). Note: potency is the fitted concentration of half-maximal effect; nearly all actives have a fitted effect of over 30% in size. An outline of the steps:
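Rat S16 Schwann cells stably carrying a PMP22 intronic element-driven Fluc reporter were seeded overnight, then exposed to compounds for 24 h at 37 °C. Luminescence was normalized to PTC124 (positive control) and DMSO (0% activity).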

The nature of experiment [4]: S16 Schwann cell PMP22 intronic element beta-lactamase assay (AID 624044; calls by dose curve;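 note: 0% = DMSO and -100% = potassium clavulanate positive control; nearly all actives have a fitted effect of over 15% in size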). In outline:
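Rat S16 Schwann cells with beta-Lac driven by a PMP22 intronic element, compound-treated 24 h at 37 °C. LiveBLAzer FRET B/G read: 460 nm normalized to potassium clavulanate vs DMSO; 535 nm FRET as viability; concentration-effect curves classified.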

Experiment [5] in a line: Cytotoxicity counterscreen for NFkB agonists and antagonists (AID 624476).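 Note: cells exposed to compound for 48 hours.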 Note: potency is the fitted concentration of half-maximal effect. A general note: Counterscreens check selectivity or assay interference.
Experiment [6] can be described thus: qHTS Assay for Identification of Small Molecule Agonists for NFkB Signaling Pathway. (AID 624478). Note: 0% is about no effect. An outline of the steps: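 NFkB-bla ME-180 cells carry a beta-lactamase reporter. They received compound plus TNF alpha at 10 pM final (its EC50) for 5 h at 37 C. Reporter activity was read as 460/530 nm emission ratio after 2 h LiveBLAzer substrate loading.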
On the technique in general: Quantitative high-throughput screening tests each substance at several concentrations.

Experiment [7] can be described thus: qHTS Assay for Identification of Small Molecule Antagonists for NFkB Signaling Pathway. (AID 624479; calls by dose curve;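 note: pathway stimulated with TNF alpha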; note: potency is the fitted concentration of half-maximal effect).
Experiment [8] in a line: Cell Proliferation Assay against the TMD8 Cell Line (AID 651645).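 Note: cells exposed to compound for 48 h before reading.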 The following applies: TMD8 DLBCL cell line proliferation/viability; at 46.1 µM (top of the series). An outline of the steps: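 Luminescent ATP read-out (CellTiter-Glo, 15 min RT) after 48 h compound exposure of log-growing TMD8 cells at 37C; percent activity scaled between DMSO as 100% and 9.2 uM bortezomib final as 0%.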

Experiment [9] in a line: Cell Proliferation Assay against the HBL1 Cell Line (AID 651646).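 Note: cells exposed to compound for 48 h before reading.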 Conditions: HBL1 DLBCL cells; at 46.1 µM (top of the series). An outline of the steps:
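500 log-phase HBL1 cells per well in phenol red-free RPMI with 5% FBS were treated with compounds for 48 h at 37 °C, 5% CO2. Viability was read by CellTiter-Glo luminescence, normalized to DMSO (100%) and 9.2 uM bortezomib final (0%).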

Experiment [10] can be described thus: Cell Proliferation Assay against the TMD8 Cell Line (Caspase readout at 16 hrs) (AID 651712). Note: potency is the fitted concentration of half-maximal effect. An outline of the steps: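 TMD8 cells (500/well) in phenol-red-free RPMI with glutamine, 5% FBS, were exposed to compounds for 16 h at 37 °C. Caspase 3/7 activation was read by Caspase-Glo luminescence; percent activity normalised to DMSO (0%) and 9.2 uM bortezomib final (100%).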

Chain of Luciferin 4-monooxygenase (Photinus pyralis) (P08659 whole entry, looked up): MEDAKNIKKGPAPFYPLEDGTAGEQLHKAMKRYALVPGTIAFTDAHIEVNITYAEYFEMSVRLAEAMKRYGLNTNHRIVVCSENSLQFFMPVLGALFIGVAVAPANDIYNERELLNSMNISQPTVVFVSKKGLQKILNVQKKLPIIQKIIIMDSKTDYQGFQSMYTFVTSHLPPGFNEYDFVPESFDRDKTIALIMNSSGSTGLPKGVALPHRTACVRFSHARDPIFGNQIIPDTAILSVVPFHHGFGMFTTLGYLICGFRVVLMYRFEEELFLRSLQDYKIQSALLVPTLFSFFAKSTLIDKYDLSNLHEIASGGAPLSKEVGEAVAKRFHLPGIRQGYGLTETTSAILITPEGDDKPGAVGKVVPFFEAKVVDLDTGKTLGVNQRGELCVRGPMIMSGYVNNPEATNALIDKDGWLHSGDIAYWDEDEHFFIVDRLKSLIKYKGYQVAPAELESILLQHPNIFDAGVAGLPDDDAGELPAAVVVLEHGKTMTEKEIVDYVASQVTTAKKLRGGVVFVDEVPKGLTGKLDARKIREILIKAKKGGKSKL

As to `O=C(O)c1nc(=O)[nH]c(=O)[nH]1`, the molecule was called inactive in experiment [1] and in experiment [2]. In experiment [3], the Potency was 16.1 µM (active). Also, the Potency entry in experiment [4] was “inactive”.

Turning to `CC[C@@H]([C@H](C)O)n1ncn(-c2ccc(N3CCN(c4ccc(OCC5CO[C@@](Cn6cncn6)(c6ccc(F)cc6F)C5)cc4)CC3)cc2)c1=O` (stereo partly specified), the outcome in experiment [1] was inactive.

As for `CC[C@H]1OC(=O)[C@H](C)[C@@H](O[C@H]2C[C@@](C)(OC)[C@@H](O)[C@H](C)O2)[C@H](C)[C@@H](O[C@@H]2O[C@H](C)C[C@H](N(C)C)[C@H]2O)[C@](C)(O)C[C@H](C)C(=NOCOCCOC)[C@H](C)[C@@H](O)[C@]1(C)O`, the outcome in experiment [1] was inactive.

With `NS(=O)(=O)c1cc(Cl)c(Cl)c(S(N)(=O)=O)c1`, the result in experiment [1] and in [2] was inactive.

Regarding `CCC[C@H](N[C@@H](C)C(=O)N1[C@@H]2CCCC[C@H]2C[C@H]1C(=O)O)C(=O)OCC`, the call in [1] was inactive.

In the case of `CN(C)CCN(Cc1ccc(Cl)cc1)c1ccccn1`, the molecule was classed as inactive in [1].

As to `COc1c(C)cnc(Cn2cnc3c(Cl)nc(N)nc32)c1C`, the Potency entry in [5] was “inactive”. Besides, in experiment [6], the call was inactive. Also, the Potency in [7] was 0.0211 µM (active). Further, in experiment [8], the viability (% of control) worked out at 13.8%. In experiment [9], the viability, percent of control was determined as 59.9%.

In the case of `COc1ccc2c(c1)CC[C@H]1[C@@H]2CC[C@]2(C)[C@@H](NCCCCCCN3C(=O)C=CC3=O)CC[C@H]12`, the Potency entry in [5] and in experiment [7] was “inactive” throughout. The molecule was classed as inactive in experiment [6]. In addition, in experiment [8], the viability (% of control) worked out at 15.9%. Further, the viability, percent of control in [9] came to 33.1%.

On to `Fc1ccc(C(c2ccc(F)cc2)N2CCN(CC=Cc3ccccc3)CC2)cc1`, for which, in [1], the result was inactive. The Potency entry in experiment [4] is “inactive”.

Regarding `CCNC(=O)c1noc(-c2cc(C(C)C)c(O)cc2O)c1-c1ccc(CN2CCOCC2)cc1`, in experiment [5], the Potency result was “inactive”. The outcome in experiment [6] was inactive. Also, the Potency in [7] is 0.0009 µM (active). Further, the viability (% of control) in experiment [8] came to 7.59%.

Turning to `CC(C)(CO)[C@@H](O)C(=O)NCCC(=O)O`, in experiment [1], the result was inactive.

Take `CN1CC(=O)N2C(Cc3c([nH]c4ccccc34)[C@H]2c2ccc3c(c2)OCO3)C1=O` (stereo partly specified): the result in [1] and in experiment [2] was inactive. Besides, in experiment [4], the Potency entry was “inactive”.

Regarding `CC1=C[C@@H]2[C@@H]([C@@H](O)C[C@@]3(C)[C@H]2C[C@@H](C)[C@]3(O)C(=O)CO)[C@@]2(C)Cc3cnn(-c4ccccc4)c3C=C12`, the outcome in experiment [6] was inactive. Further, the viability (% of control) in experiment [8] is 0.486%.

Turning to `COc1cccc(OC)c1-c1cc(C(=O)NC2(C(=O)O)C3CC4CC(C3)CC2C4)nn1-c1ccnc2cc(Cl)ccc12` (stereo unspecified), the Potency in experiment [5] was 14.8 µM (active); in [7], 16.8 µM (active); in experiment [10], 23.5 µM (active). Moreover, the call in [6] was inactive. Besides, in experiment [8], the viability (% of control) is 69%.

As for `CCCCc1ccc(NS(=O)(=O)c2ccc(C)c(C(=O)N3CCN(c4cccc(C)c4C)CC3)c2)cc1`, the Potency was 20.9 µM (active) in experiment [5], 16.8 µM (active) in [7] and 20.9 µM (active) in [10]. In addition, the viability (% of control) in experiment [8] was 9.89%.

Take `CC(C)n1c(C=C[C@H](O)C[C@H](O)CC(=O)O)c(-c2ccc(F)cc2)c2ccccc21`: the Potency entry in [5], in experiment [7] and in experiment [10] was “inactive” each time. Also, the outcome in experiment [6] was inactive.

On to `COC(=O)Nc1ccc(-c2nc(N3CCOCC3)c3cnn(C4CCN(C(=O)OC)CC4)c3n2)cc1`, for which the molecule was called inactive in [6]. Moreover, in experiment [7], the Potency entry was “inactive”. Also, in experiment [8], the viability (% of control) came out at 32.2%.

As for `Cc1ccc(C(=O)N(CCCN)[C@@H](c2nc3cc(Cl)ccc3c(=O)n2Cc2ccccc2)C(C)C)cc1`, the Potency in [5] was 23.5 µM (active). In [6], the outcome was inactive. Also, in experiment [8], the viability (% of control) was determined as 0.587%.

As to `CCOC(=O)[C@@H](N)CCC(=O)N[C@@H](CSCc1ccccc1)C(=O)N[C@@H](C(=O)OCC)c1ccccc1`, the Potency result in experiment [5] was “inactive”. Also, the viability (% of control) in experiment [8] came out at 62.4%. The viability, percent of control in experiment [9] was 89.4%.

With `Cc1ccc(NC(=O)c2ccc(CN3CCN(C)CC3)cc2)cc1Nc1nc(-c2cccnc2)cs1`, the Potency entry in experiment [5] and in [10] was “inactive” each time. Further, the outcome in [6] was inactive. Further, in experiment [7], the Potency is 16.8 µM (active). Besides, in [8], the viability (% of control) is 8.7%.

On to `CN(C)CCN(C)C(=O)c1ccc(NC(=O)Nc2ccc(-c3nc(N4CCOCC4)c4ccn(CC(F)(F)F)c4n3)cc2)cc1`, for which the Potency in [5] is 4.18 µM (active). Besides, in experiment [6], the outcome was inactive. Moreover, in experiment [8], the viability (% of control) is 0.807%.

As to `O=C(O)c1ccc(O)c2ncc(N3CCOCC3)cc12`, the Potency entry in experiment [5], in [7] and in experiment [10] was “inactive” in each case. In experiment [6], the molecule was classed as inactive. Also, in experiment [8], the viability (% of control) was 77.1%.

Regarding `CNC(=O)c1cc(COc2nnc(Nc3ccc(Cl)cc3)c3ccoc23)ccn1`, in experiment [7], the Potency was 26.6 µM (active). In addition, the viability (% of control) in experiment [8] was found to be 39.7%.

On to `CCCCCCCCCCCCCC(=O)N[C@H](CO)[C@H](O)c1ccc([N+](=O)[O-])cc1`, for which the molecule was classed as inactive in experiment [6]. Further, the Potency in [7] was 29.8 µM (active). Besides, the viability (% of control) in experiment [8] came to 4.37%.

`CN1C(=O)C(Cc2c[nH]c3ccccc23)NC1=S` (stereo unspecified): the Potency entry in experiment [5], in experiment [7] and in experiment [10] was “inactive” each time. For the same molecule, in experiment [6], the outcome was inactive. In addition, the viability (% of control) in experiment [8] was found to be 80.6%.

`Cn1cc(-c2ccc3nnc(Sc4ccc5ncccc5c4)n3n2)cn1`: the Potency entry in experiment [5], in experiment [7] and in experiment [10] was “inactive” throughout. In addition, in [8], the viability (% of control) was found to be 74.4%.

As to `CC(=O)NCCC(=O)N[C@@H](CCC(N)=O)C(=O)N[C@@H](CO)C(=O)N[C@@H](CCC(N)=O)C(=O)N[C@@H](CCC(N)=O)C(=O)N[C@H](C(=O)N[C@@H](Cc1ccccc1)C(=O)N[C@]1(C)CCCCCCC=CCCC[C@@](C)(C(=O)N[C@@H](CCC(N)=O)C(=O)N[C@@H](CC(N)=O)C(N)=O)NC(=O)[C@H](CC(C)C)NC(=O)[C@H](CC(C)C)NC(=O)[C@@H](CCCNC(=N)N)NC(=O)[C@H](Cc2c[nH]c3ccccc23)NC(=O)[C@H](CC(C)C)NC(=O)[C@H](CC(N)=O)NC1=O)[C@H](C)O`, the outcome in experiment [6] was inactive. Also, the viability (% of control) in experiment [8] was 22.4%. Further, the Potency entry in experiment [10] was “inactive”.

Consider `O=C(Nc1cccc(Cl)c1)Nc1ncc(CCNc2ncnc3ccsc23)s1`, for which, in experiment [6], the result was inactive. Also, the Potency in experiment [7] is 23.7 µM (active). In experiment [8], the viability (% of control) was 1.73%. In experiment [10], the Potency result was “inactive”.

Consider `CC(O)=C(C#N)C(=O)Nc1ccc(C(F)(F)F)cc1`, for which the molecule was classed as inactive in [6]. Also, the Potency in [7] is 1.88 µM (active). The viability (% of control) in experiment [8] was determined as 43.6%. Also, the Potency entry in experiment [10] was “inactive”.

With `COc1nc(C)cnc1NS(=O)(=O)c1cccnc1-c1ccc(-c2nnco2)cc1`, the Potency entry in experiment [5], in experiment [7] and in experiment [10] was “inactive” throughout. Further, in experiment [6], the outcome was inactive. Besides, in experiment [8], the viability (% of control) is 116%.

Consider `CCN(CC)CCCCNc1nc2cc(Cl)c(Cl)cc2nc1-c1ccc(-c2cccs2)s1`, for which, in [6], the molecule was classed as inactive. For the same molecule, the Potency in experiment [7] was 11.9 µM (active). Also, in experiment [8], the viability (% of control) was 1.61%. Further, the Potency entry in [10] was “inactive”.
